Screens (PubChem BioAssay)
Rab9 promoter act – qHTS Assay for Rab9 Promoter Activators; Huh7 Rab9 promoter-luciferase reporter, luminescence, 24 h; Potency, µM (top dose mostly 9.22 µM), for inactives: at the top dose activation, negative = inhibition, most hits filed as activators; 320,000 tested, 2.8% active; note: % of control where 0% means no effect; nearly all actives have a fitted effect of over 60% in size
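Stable Rab9-luc Huh7, 1500 cells/well, 2 h settle; cmpd in DMSO, 24 h, 37 °C/5% CO2; luciferase reagent 10 min RT; luminescence.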
KinaseGlo FLuc – Counterscreen for Luciferase (Kinase-Glo TM) Inhibition; Luciferin 4-monooxygenase (Photuris pensylvanica), Q27757; Kinase-Glo luciferase, ATP luminescence, 8 min; Potency, µM (doses to about 38.3 µM), without a hit: at the highest dose activity change, negative = inhibition, most hits filed as inhibitors; 200,000 tested, 0.28% active; note: % is set by controls: 0 for no effect and ±100 for the full control effect; nearly all actives have a fitted effect of over 60% in size
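Compound is pinned into ATP-containing buffer (10 uM ATP, imidazole pH 7.2, 7 mM MgCl2). Kinase-Glo luciferase reagent is then added. Light output is recorded following an 8-min room-temperature incubation.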
FLuc counter – qHTS profiling assay for firefly luciferase inhibitor/activator using purifed enzyme and Km concentrations of substrates (counterscreen for miR-21 project); purified FLuc, Km substrates, luminescence inhibition; Potency, µM (doses to about 57.5 µM), for the others: at the top dose activity change, negative = inhibition, usual class: inhibitors; 360,000 tested, 6.9% active; AID 588342, 2011;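 note: plate controls were vehicle for no effect and reference inhibitor for full effect; nearly all actives have a fitted effect of over 55% in size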
Target sequence (P08659 whole entry, looked up): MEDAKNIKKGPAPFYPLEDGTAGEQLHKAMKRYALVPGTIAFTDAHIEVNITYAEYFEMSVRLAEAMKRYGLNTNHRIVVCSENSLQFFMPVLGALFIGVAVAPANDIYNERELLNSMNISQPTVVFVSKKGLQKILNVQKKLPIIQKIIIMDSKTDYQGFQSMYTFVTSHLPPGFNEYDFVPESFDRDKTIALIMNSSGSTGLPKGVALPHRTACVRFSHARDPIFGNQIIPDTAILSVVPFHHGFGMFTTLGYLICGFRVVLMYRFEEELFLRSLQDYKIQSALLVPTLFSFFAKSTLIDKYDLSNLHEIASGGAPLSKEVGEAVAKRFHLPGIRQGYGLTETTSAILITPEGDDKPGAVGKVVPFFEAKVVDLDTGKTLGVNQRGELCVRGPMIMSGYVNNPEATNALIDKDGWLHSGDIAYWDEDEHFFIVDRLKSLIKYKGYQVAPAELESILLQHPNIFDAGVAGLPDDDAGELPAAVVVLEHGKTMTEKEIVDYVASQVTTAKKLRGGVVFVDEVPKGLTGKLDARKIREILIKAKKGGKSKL
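Purified P. pyralis luciferase, 10 nM final, with Km-level 10 uM D-luciferin and 10 uM ATP in 50 mM Tris acetate pH 7.5, 10 mM Mg acetate, 0.01% Tween-20, 0.05% BSA; 6-point qHTS titration about 60 µM downward; luminescence read.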
SMN2 splice enh – qHTS Assay for Enhancers of SMN2 Splice Variant Expression; 210,000 tested, 2.8% active; AID 1458, 2008; HEK293 SMN2-luciferase splicing reporter, luminescence, 30-36 h; Potency, µM (doses to about 46.1 µM), for the others: top-dose activity change, positive = activation, hits mostly activators; note: % of control where 0% means no effect; nearly all actives have a fitted effect of over 55% in size
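HEK293 cells carry an SMN2 minigene-luciferase reporter in which exon 7 inclusion puts luciferase in frame. Cells were seeded at 2000 cells/well, attached for 10-12 hours, then exposed to compounds for 30-36 hours at 37C before ONE-Glo luminescence.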
NPC1 prom act – qHTS Assay for NPC1 Promoter Activators | Huh7 NPC1 promoter luciferase reporter, 24 h | Potency, µM (doses to about 9.22 µM), without a hit: at the top dose activation, most hits filed as activators | 320,000 tested, 2.4% active; note: % of control where 0% means no effect; nearly all actives have a fitted effect of over 60% in size
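Luciferase expression driven by the NPC1 promoter was measured in stably transfected Huh7 cells after a 24 h compound incubation, using a luciferase reagent and a luminescence read.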
ELG1 genotoxic – qHTS screen for small molecules that induce genotoxicity in human embryonic kidney (HEK293T) cells expressing luciferase-tagged ELG1; 330,000 tested, 1.3% active; AID 504466, 2011; Potency, µM (highest dose often 46 µM), for inactives: at the highest dose activity change, positive = activation, actives largely listed as activators; HEK293T ELG1-luciferase reporter, luminescence, 16 h; note: % of control where 0% means no effect; nearly all actives have a fitted effect of over 60% in size
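HEK293T cells expressing luciferase-tagged ELG1 were exposed to compound or DMSO vehicle for 16 hr at 37 °C and 5% CO2. Luciferase activity was then measured with ONE-Glo after 30 min at room temperature.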
The depositor's hits bear a star; ? = inconclusive; . = not tested or not shown; [ ] = another dose, or the depositor's remark. The list is not random: actives were taken first. Their share in the collection is about 7.4%. Calls come from the whole dose curve; as a rule, active = well fitted curve in the direction sought with a large enough effect; inconclusive = small, poorly fitted or top-dose-only effect, or another doubt; inactive = no such curve, though single readings can be large; an effect the other way counts as inactive or inconclusive. Potency is the fitted concentration of half-maximal effect.

SMILES | Rab9 promoter act | KinaseGlo FLuc | FLuc counter | SMN2 splice enh | NPC1 prom act | ELG1 genotoxic
Cc1ccc(C)c(NC(=O)CSc2cn(CC(=O)N3CCCCC3)c3ccccc23)c1 | . | . | -14% | . | . | .
O=C(CSc1nccn1Cc1ccco1)Nc1ccc(F)cc1 | 3% | . | -13% | . | -3% | ?
CC(CNC(=O)c1ccc(Cn2c(=O)c3cccn3c3cccnc32)cc1)c1ccccc1 (configuration not stated) | . | . | 2% | . | . | .
Cc1ccccc1N=C1NC(=O)CS1 | 3% | 14% | 0% | -11% | -3% | 1%
CC(=O)Nc1ccc2c(c1)nc(CCN1CCC(C)CC1)n2C | 10% | 0% | -1% | 3% | 2% | 3%
CCOC(=O)C1CCN(Cc2cn3c(-c4ccc(OC)cc4)nnc3s2)CC1 | . | . | 1% | . | . | .
CCOc1ccccc1NC(=O)CN1C(=O)CC(c2ccc(C)c(C)c2)=Nc2ccccc21 | . | . | 27µM* | . | . | .
O=C(O)c1cccc(N/N=C/c2cccs2)c1 | ? | -2% | 0.43µM* | 0.14µM* | ? | ?
CCN(CC)c1ccc(/C=C/C(=O)C2C(=O)C=C(C)OC2=O)cc1 (configuration not stated) | 2.8µM* | ? | 8.5µM* | ? | 1.6µM* | ?
CN(C)c1ccc(-c2nc(N(C)Cc3ccco3)c3ccccc3n2)cc1 | . | -7% | . | 10µM* | . | .
CCCOc1ccc(-c2cnc(N)s2)cc1 | 3.2µM* | -2% | 11µM* | 18µM* | ? | ?
O=C1CCC(C(=O)N2CCCCO2)CN1CCc1ccccc1 (configuration not stated) | ? | . | 17µM* | . | ? | ?
COc1cccc(NC(=O)Nc2ccc(C)c(Cl)c2)c1 | 2.8µM* | -1% | 2.7µM* | 13µM* | ? | ?
CCN(CC)c1cc(-c2ccccc2)ncn1 | 21% | 0% | ? | -4%[1.84 µM] | 3% | 7%
COc1ccc2cc(C3=CCCCC3)ncc2c1 | ? | . | 0.85µM* | . | 2µM* | ?
Cc1ccc(NC(=O)CSc2nnc(NC(=O)C3CC3)s2)cc1 | 4% | . | 0% | . | 1% | ?
Cc1ccc(S(=O)(=O)Nc2nc(C)c(C(=O)N/N=C/c3ccccc3)s2)cc1 | 7% | 2% | 6µM* | -37% | -1% | -20%
C=CCn1cccc(C(=O)Nc2ccc(SC)cc2)c1=O | 4µM* | . | 12µM* | . | ? | 7%
O=C(CCCN1C(=O)/C(=C/c2ccc(F)cc2)SC1=S)NCCCn1ccnc1 | -3% | . | ? | . | -3% | -5%
Cc1cc(NC(=O)COC(=O)COc2ccc3c4c(c(=O)oc3c2)CCC4)no1 | -1% | -2% | -14% | 26% | -5% | -1%
CCOC(=O)C1Oc2ccccc2C(c2ccccc2)=C1C(C)=O (configuration not stated) | . | 0%[39.9 µM] | . | . | . | .
CCOc1ccc(N=Nc2c(N)[nH][nH]c2=O)cc1 | ? | ? | 11µM* | ? | ? | ?
c1ccc(CCc2cccnc2)nc1 | . | -9%[7.66 µM] | . | -4%[9.22 µM] | . | .
CC(C)CCC[C@@H](C)[C@@H]1CC[C@@H]2[C@H]3CC[C@H]4C[C@@H](N)CC[C@@]4(C)[C@@H]3CC[C@]21C | . | 0%[7.66 µM] | . | -6%[9.22 µM] | . | .
CNc1ccc(/C=C/C(=O)c2ccc3c(c2)OCCO3)cc1[N+](=O)[O-] | -7% | 0% | 6µM* | -8% | 2% | ?
SMILES | Rab9 promoter act | KinaseGlo FLuc | FLuc counter | SMN2 splice enh | NPC1 prom act | ELG1 genotoxic
COc1cccc(C(=O)O/N=C(\N)c2ccncc2)c1OC | 2% | 0% | ? | 25% | 2% | ?
Clc1ccc(OCc2cnc(Cl)s2)cc1 | 11% | -3% | 15µM* | -4% | -2% | 8%
Cc1nc2c(-c3ccccc3)c(C)nn2c(C)c1CCC(=O)N1CCOCC1 | 0% | -3% | -6% | -3% | -2% | -1%
Cc1nc2c(C(=O)NCCC(C)C)cnn2c(C)c1Cc1c(F)cccc1Cl | . | . | 0% | . | . | .
CN=C1NN=C(c2cc(C)n(-c3ccc(Cl)cc3)c2C)CS1 | 2.5µM* | -6% | 4.8µM* | -7% | 4µM* | ?
Cc1ccccc1C(=O)Nc1ccc(S(=O)(=O)N2CCC(c3nc4ccccc4s3)CC2)cc1 | . | . | 0% | . | . | .
Cc1ccc(-n2ncc3c(NCCc4ccccc4)ncnc32)cc1 | . | . | 24µM* | . | . | .
O=C(CNC(=O)c1ccccc1Cl)c1ccccc1 | 0.4µM* | . | 11µM* | . | 2.8µM* | 9.2µM*
COc1cccc(C(=O)NCCC2=CCCCC2)c1 | 0.63µM* | -10% | 3µM* | ? | 0.56µM* | ?
Cc1ccc(S(=O)(=O)c2cn(CC(=O)Nc3ccc4c(c3)OCO4)c3ccc(C)cc3c2=O)cc1 | . | . | -6% | 12% | . | .
COc1cccc(CSc2nc3n(n2)C(CC(C)C)C(C(=O)Nc2ccccc2OC)=C(C)N3)c1 (configuration not stated) | . | . | 1% | . | . | .
CCOC(=O)N/C(N)=N/c1nc2ccccc2s1 | 3.2µM* | -2% | 5.4µM* | 11µM* | 1.6µM* | 4.1µM*
O=C(ONc1ccc(N=NC(=O)c2ccccc2O)cc1)c1ccccc1 | 4µM* | -3% | 8.5µM* | . | ? | 10µM*
CCOc1ccc(CCNC(=O)c2ccc3[nH]c(C)c(C)c3c2)cc1 | . | . | -19% | . | . | .
CCCOc1cccc(C(=O)Nc2cccc3ncccc23)c1 | 7% | . | -12% | . | 4% | 0%
O=C(NCCc1ccccc1)C1CCN(c2ncnc3c2nc2n3CCCCC2)CC1 | . | . | 1% | . | . | .
O=C(O)C1CCN(C(=O)CSc2nc3ccccc3s2)CC1 | 0% | 1% | ? | 6% | -3% | 2%
O=C(CC(Nc1ccc(Cl)cc1Cl)C(=O)O)c1ccccc1 (configuration not stated) | 10% | . | 2.7µM* | . | 6% | 6.5µM*
COc1ccccc1OCc1nc(-c2cccc([N+](=O)[O-])c2)no1 | 3% | 0% | -19% | -3% | 3% | -1%
Cc1ccc(NC(=O)CN2C(=O)S/C(=C/c3ccc(-c4cc(C(=O)O)ccc4C)o3)C2=O)cc1C | -1% | 3% | ? | -11% | -1% | 1%
COc1ccccc1N/C=C/c1onc(C)c1[N+](=O)[O-] | 0.4µM* | 11µM* | 0.3µM* | 1.1µM* | 1µM* | ?
O=C(NCCCNc1ccc(C(F)(F)F)cc1[N+](=O)[O-])c1cc(F)c(F)cc1Cl | -8% | -1% | -8% | -29% | -3% | -4%
COc1cccc(-c2nc(COc3ccc(Cl)cc3Cl)no2)c1 | 0% | . | 15µM* | . | 1% | 7%
